We go through 10 molecules from PubChem BioAssay (NCATS).

Test [1] can be described thus: Cell Viability - LYMP2-020 (AID 986).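 Note: cells exposed to compound for 24 h at 37 °C; plate controls were DMSO only for no effect and tetraoctylammonium bromide at 92 µM for full effect; nearly all actives have a fitted effect of over 55% in size.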 The method in brief: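 Cells at 2500 per well receive a 24 hr compound exposure at 37 C. Viability is measured as ATP-dependent luciferase luminescence, with AC50 modeled from qHTS concentration-response curves.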
The nature of test [2]: Cell Viability - LYMP2-022 (AID 987).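 Note: 0% = DMSO alone and full effect = tetraoctylammonium bromide at 92 µM; nearly all actives have a fitted effect of over 55% in size.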 The gist of the method:
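In this qHTS cytotoxicity screen, compound titrations were incubated 24 hr at 37 C with human lymphoblastoid cells in complete medium. Luciferase-based ATP luminescence provided the viability signal.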

A short description of test [3]: Cell Viability - LYMP2-024 (AID 988).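 Note: plate controls were DMSO only for no effect and 92 µM tetraoctylammonium bromide for full effect; nearly all actives have a fitted effect of over 60% in size.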 The method in brief:
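Cells at 2500 per well received compound for 24 hr after a 5 hr settling period. Viability was scored by CellTiter-Glo luminescence, with AC50 from Hill fits.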

The nature of test [4]: Cell Viability - LYMP2-026 (AID 989).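 Note: cells exposed to compound for 24 h at 37 °C; % is set by controls: 0 for no effect and ±100 for the full control effect; nearly all actives have a fitted effect of over 50% in size.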 The method in brief:
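Acute toxicity screen in complete culture medium, with 24 hr compound exposure at 37 C. Viability read as cellular ATP via luciferase reaction, with tetraoctylammonium bromide (6.4pM to 92 uM) as positive control.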

A short description of test [5]: Cell Viability - LYMP1-002 - Assay at 24 hr (AID 993). Note: % is set by controls: 0 for no effect and ±100 for the full control effect. The method in brief: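 Viability was judged from intracellular ATP using a luciferase read-out, following a 24-hour compound incubation at 37 C of lymphoblastoid cells seeded at 2500 per well. Concentration-response data were fitted to the Hill equation for AC50.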
A short description of test [6]: Cell Viability - LYMP1-002 - Assay at 40 hr (AID 994).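 Note: 0% = DMSO only and full inhibition = 92 µM tetraoctylammonium bromide; nearly all actives have a fitted effect of over 60% in size.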 The gist of the method: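 Concentration-dependent ATP loss after 40 hr treatment at 37 C defined toxicity; AC50 values were obtained by fitting the standard Hill equation.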
Test [7] in a line: qHTS Assay for Identification of Small Molecule Inducers of Hypoxia Response (AID 2120; active = well fitted curve in the direction sought with a large enough effect in the signal ratio, with a control signal flat, not every such curve was filed as active; the % refers to the signal ratio; note: 0% is about no effect). The method in brief: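 HRE-bla ME-180, 2500 cells/well, 0.5% dialyzed FBS medium; cpd titration, 17 h 37 degrees C; CCF4 2.5 h RT; Ex 405, Em 460/530 ratio -> %Activity, AC50.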
The target of test [8] is Alpha-galactosidase A (Homo sapiens) (UniProt P06280). As to the kind of experiment: Counterscreen for Glucocerebrosidase Inhibitors: qHTS Assay for Human alpha-Galactosidase at pH 4.5 (AID 992). Note: 0% is about no effect. The gist of the method:
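Fluorogenic 1536-well qHTS at pH 4.5 (citrate, Tween-20): 2 nM enzyme, 80 uM 4-MU-alpha-galactoside, 20 min room temperature, NaOH/glycine stop. Titration 0.7 nM to 77 uM, data normalized to no-enzyme and full-activity controls, Hill-fitted AC50.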

In test [9] the target is alpha-glucosidase (Oryza sativa, rice) (UniProt Q653V4). As to the kind of experiment: Counterscreen for Glucocerebrosidase Inhibitors: qHTS Assay for Rice alpha-Glucosidase at pH 5.0 (AID 997).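 Note: 0% = full activity with enzyme and -100% = basal without enzyme.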 The gist of the method: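 Endpoint fluorogenic assay at pH 5.0: compounds (0.7 nM to 77 uM) titrated against 4 nM rice enzyme and 400 uM 4-MU-alpha-glucoside for 20 min at room temperature; NaOH/glycine stop, read ex 365/em 440 nm, Hill-fitted AC50.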

Test [10] in a line: qHTS Assay for Lipid Storage Modulators (AID 1519; calls by dose curve). Particulars: Drosophila S3 cells, BODIPY lipid droplet/cell ratio, laser cytometry, cells loaded with oleic acid; for activity change, negative = inhibition: at 57.5 µM (top of the series). The method in brief: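 Cells seeded at 5,000 per well were treated with compounds over a concentration series and loaded with oleic acid (400 uM, as added). Lipid droplet fluorescence (488 nm excitation, 500-530 nm channel) was read by laser-scanning cytometry and normalized to 20 uM Triacsin C.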
A general note: Quantitative high-throughput screening tests each substance at several concentrations.

Test [11] can be described thus: Validation of Assay for Modulators of Lamin A Splicing (AID 1459; active = well fitted curve in the direction sought with a large enough effect in the signal ratio; the % refers to the signal ratio;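 note: cells exposed to compound for two days before reading; 0% is about no effect; ratio rise marks activators and ratio drop marks inhibitors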). The method in brief:
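Splicing correction is reported by an EGFP-containing lamin A minigene in stably transfected S3 HeLa cells, while DsRed2 controls for viability and nonspecific signal. Cells are exposed to compounds for 48 hrs before the GFP over RFP ratio is taken.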

For test [12], the target named is DNA repair nuclease/redox regulator APEX1 (Homo sapiens) (UniProt P27695). As to the kind of experiment: qHTS Validation Assay for Inhibitors of the Human Apurinic/apyrimidinic Endonuclease 1 (APE1) (AID 1705;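 note: TAMRA fluorescence gain over two minutes as APE1 cuts a quenched THF abasic duplex; % is set by controls: 0 for no effect and ±100 for the full control effect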). The gist of the method:
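Endonuclease activity of human APE1 is followed as dequenching when the enzyme incises a tetrahydrofuran abasic site in a short duplex labelled 5'-TAMRA/3'-BHQ-2 (50 nM final), after 15 min enzyme–compound preincubation at room temperature.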

The target in test [13] is Endonuclease 4 (Escherichia coli (strain K12)) (UniProt P0A6C1). As to the kind of experiment: Counterscreen for APE1 Inhibitors: qHTS Validation Assay for Inhibitors of Endonuclease IV (AID 1708). Note: % is set by controls: 0 for no effect and ±100 for the full control effect. The method in brief: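 The reaction buffer contained 50 mM Tris-HCl pH 7.5, 50 mM NaCl, 2 mM MgCl2, 1 mM DTT and 0.01% Tween-20. Incision of a 50 nM fluorophore/quencher THF substrate by 2 nM enzyme was measured kinetically.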
(The purpose of a counterscreen is to sort out artefacts and off-target activity.)

Test [14] in a line: qHTS Assay for Modulators of Human Peripheral Myelin Protein 22 (PMP22) Expression/Activity (AID 1967; active = well fitted curve in the direction sought with a large enough effect in the signal ratio; the % refers to the signal ratio;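 note: 0% = untreated cells and 100% end not stated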). The gist of the method: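 Quantitative HTS in a mouse Schwann cell line expressing dual click beetle luciferases: Pmp22 promoter (green) and control EF-alpha promoter (red). After 24h treatment, corrected green/red signal ratio gave %Activity relative to untreated cells.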

For test [15], the target named is Ferritin light chain (Equus caballus) (UniProt P02791). The test is described as follows: qHTS Validation Assay for Identification of Novel General Anesthetics (AID 2323). Note: % is set by controls: 0 for no effect and ±100 for the full control effect. The gist of the method:
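Apoferritin from horse spleen (10 uM) was mixed with 1-aminoanthracene at 50% saturation in PBS, then compounds were added. After 10 min at room temperature, fluorescence was read (ex 380 nm, em 535 nm) and normalized to free-probe and complex controls.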

The target of test [16] is ATP-dependent DNA helicase Q1 (Homo sapiens) (UniProt P46063). The test is described as follows: qHTS Validation Assay for Inhibitors of RecQ-Like Dna Helicase 1 (RECQ1) (AID 2353).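 Note: plate controls were DMSO vehicle for no effect and enzyme-free control for full effect.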 The method in brief:
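RECQ1T1 50 nM; forked duplex (20 bp + 30-nt ss tails) 200 nM, ATP 2 mM final; pH 8.0, 2 mM MgCl2, 2.5 ug/ml poly(dI-dC); 15 min compound preincubation; discontinuous kinetic read over 2 h at RT.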

Test [17] in a line: Cytometric Cell-Based qHTS for Inhibitors of the mTORC1 Signaling Pathway in MEF (Tsc2-/-, p53-/-) Cells (AID 2660).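 Note: Tsc2 and p53 null MEFs carrying empty vector with compound for 24 h; percent of cells above a phospho-rpS6 to PI ratio cutoff in each well; plate controls were DMSO for no effect and rapamycin for full effect.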 The method in brief:
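Immunofluorescence qHTS of rpS6 Ser235/236 phosphorylation: MEFs (Tsc2-/-, p53-/-) treated 24 h, 37 C, in DMEM + 10% FBS. Alexa-488 signal normalized to PI count, referenced to rapamycin (7.5 nM) and DMSO; PI cell number recorded for viability.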

Test [18] is described as follows: High Content Imaging Cell-Based qHTS for Inhibitors of the mTORC1 Signaling Pathway in MEF (Tsc2-/-, p53-/-) Cells (AID 2666).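 Note: percent of cells scored positive for phospho-rpS6 Ser235/236 immunostaining by imaging.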 The settings on record: at 38.3 µM (top of the series). The method in brief: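 Tsc2-/-, p53-/- MEFs (empty-vector stable) grown in DMEM + 10% FBS were exposed to compounds for 24 hrs at 37 degree Celsius, fixed, and stained with Alexa-488 anti-phospho-rpS6 Ser235/236 plus Hoechst. Imaging gave the percentage of positive cells per well.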

Test [19] in a line: High Content Imaging Cell-Based qHTS for Inhibitors of the mTORC1 Signaling Pathway in MEF Cells (AID 2667).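 Note: Tsc2-/- p53-/- MEFs stably re-expressing wild-type Tsc2 exposed 24 h; plate controls were DMSO wells for no effect and rapamycin control wells for full effect.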 The method in brief:
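Tsc2-/-, p53-/- MEFs stably re-expressing WT Tsc2, grown in DMEM + 10% FBS, were treated with compounds for 24 hrs at 37 degree Celsius, fixed, and stained with Alexa-488 phospho-rpS6 Ser235/236 antibody plus Hoechst; results given as % positive cells.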

Test [20] concerns the target RecQ-like DNA helicase BLM (Homo sapiens) (UniProt P54132). As to the kind of experiment: qHTS Validation Assay for Inhibitors of Bloom's syndrome helicase (BLM) (AID 2364).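 Note: plate controls were DMSO vehicle for no effect and enzyme-free control for full effect.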 The gist of the method: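 Forked 20-bp duplex substrate (200 nM, TAMRA/BHQ-2) plus 2 mM ATP added after 15 min compound preincubation with 50 nM enzyme, pH 8.0, poly(dI-dC) 2.5 ug/ml. Strand separation followed by fluorescence (525/598 nm) over 2 h, normalized to enzyme-free and DMSO controls.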

The mark [21] stands for this setting: measured here: cell count channel max response.
[22] abbreviates: measured here: lipid channel max response.

“And” between values parts separate entries of the source, which are not always exact repeats. Identical values can stand only once. Results filed as inconclusive are left out. The source made the active and inactive calls. Unless noted, calls come from the whole dose curve; as a rule, active = well fitted curve in the direction sought with a large enough effect; inconclusive = small, poorly fitted or top-dose-only effect, or another doubt; inactive = no such curve, though single readings can be large; an effect the other way counts as inactive or inconclusive.

Sequence of Alpha-galactosidase A (Homo sapiens) (P06280 whole entry, looked up): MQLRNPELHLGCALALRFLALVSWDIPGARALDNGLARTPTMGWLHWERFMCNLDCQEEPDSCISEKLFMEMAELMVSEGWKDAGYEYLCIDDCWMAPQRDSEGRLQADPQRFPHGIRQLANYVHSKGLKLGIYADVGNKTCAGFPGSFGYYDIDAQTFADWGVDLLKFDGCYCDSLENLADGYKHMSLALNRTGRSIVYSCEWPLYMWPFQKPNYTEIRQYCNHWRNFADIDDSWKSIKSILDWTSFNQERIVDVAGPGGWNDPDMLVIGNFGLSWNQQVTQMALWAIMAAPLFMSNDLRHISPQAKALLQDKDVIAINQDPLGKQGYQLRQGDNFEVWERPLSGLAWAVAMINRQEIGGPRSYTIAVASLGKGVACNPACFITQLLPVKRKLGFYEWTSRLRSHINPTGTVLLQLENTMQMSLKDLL
Sequence of DNA repair nuclease/redox regulator APEX1 (Homo sapiens) (P27695 whole entry, looked up): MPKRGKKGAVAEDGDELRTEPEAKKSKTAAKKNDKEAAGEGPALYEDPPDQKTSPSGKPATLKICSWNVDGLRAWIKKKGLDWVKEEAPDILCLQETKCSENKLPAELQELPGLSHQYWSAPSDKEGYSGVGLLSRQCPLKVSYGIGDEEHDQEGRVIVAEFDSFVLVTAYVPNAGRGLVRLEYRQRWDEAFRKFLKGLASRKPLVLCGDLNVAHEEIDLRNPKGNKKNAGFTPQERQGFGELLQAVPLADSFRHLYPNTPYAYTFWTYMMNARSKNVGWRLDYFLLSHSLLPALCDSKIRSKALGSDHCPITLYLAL
Sequence of ATP-dependent DNA helicase Q1 (Homo sapiens) (P46063 whole entry, looked up): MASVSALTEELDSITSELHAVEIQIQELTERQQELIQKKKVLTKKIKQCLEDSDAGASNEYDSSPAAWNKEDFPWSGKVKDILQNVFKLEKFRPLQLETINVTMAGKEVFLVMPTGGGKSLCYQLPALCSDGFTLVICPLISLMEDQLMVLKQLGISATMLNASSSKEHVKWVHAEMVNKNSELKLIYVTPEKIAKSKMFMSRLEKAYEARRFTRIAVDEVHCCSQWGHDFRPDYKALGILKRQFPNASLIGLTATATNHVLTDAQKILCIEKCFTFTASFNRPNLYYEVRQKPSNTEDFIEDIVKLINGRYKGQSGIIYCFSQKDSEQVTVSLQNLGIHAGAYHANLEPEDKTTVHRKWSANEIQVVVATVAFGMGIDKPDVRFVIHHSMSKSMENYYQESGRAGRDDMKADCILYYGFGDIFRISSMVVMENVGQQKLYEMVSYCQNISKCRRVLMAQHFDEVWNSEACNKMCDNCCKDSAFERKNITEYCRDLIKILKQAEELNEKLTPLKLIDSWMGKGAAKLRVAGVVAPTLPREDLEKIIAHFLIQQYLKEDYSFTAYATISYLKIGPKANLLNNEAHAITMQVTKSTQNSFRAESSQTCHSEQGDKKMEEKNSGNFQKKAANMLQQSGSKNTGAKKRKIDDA
Sequence of RecQ-like DNA helicase BLM (Homo sapiens) (P54132 whole entry, looked up): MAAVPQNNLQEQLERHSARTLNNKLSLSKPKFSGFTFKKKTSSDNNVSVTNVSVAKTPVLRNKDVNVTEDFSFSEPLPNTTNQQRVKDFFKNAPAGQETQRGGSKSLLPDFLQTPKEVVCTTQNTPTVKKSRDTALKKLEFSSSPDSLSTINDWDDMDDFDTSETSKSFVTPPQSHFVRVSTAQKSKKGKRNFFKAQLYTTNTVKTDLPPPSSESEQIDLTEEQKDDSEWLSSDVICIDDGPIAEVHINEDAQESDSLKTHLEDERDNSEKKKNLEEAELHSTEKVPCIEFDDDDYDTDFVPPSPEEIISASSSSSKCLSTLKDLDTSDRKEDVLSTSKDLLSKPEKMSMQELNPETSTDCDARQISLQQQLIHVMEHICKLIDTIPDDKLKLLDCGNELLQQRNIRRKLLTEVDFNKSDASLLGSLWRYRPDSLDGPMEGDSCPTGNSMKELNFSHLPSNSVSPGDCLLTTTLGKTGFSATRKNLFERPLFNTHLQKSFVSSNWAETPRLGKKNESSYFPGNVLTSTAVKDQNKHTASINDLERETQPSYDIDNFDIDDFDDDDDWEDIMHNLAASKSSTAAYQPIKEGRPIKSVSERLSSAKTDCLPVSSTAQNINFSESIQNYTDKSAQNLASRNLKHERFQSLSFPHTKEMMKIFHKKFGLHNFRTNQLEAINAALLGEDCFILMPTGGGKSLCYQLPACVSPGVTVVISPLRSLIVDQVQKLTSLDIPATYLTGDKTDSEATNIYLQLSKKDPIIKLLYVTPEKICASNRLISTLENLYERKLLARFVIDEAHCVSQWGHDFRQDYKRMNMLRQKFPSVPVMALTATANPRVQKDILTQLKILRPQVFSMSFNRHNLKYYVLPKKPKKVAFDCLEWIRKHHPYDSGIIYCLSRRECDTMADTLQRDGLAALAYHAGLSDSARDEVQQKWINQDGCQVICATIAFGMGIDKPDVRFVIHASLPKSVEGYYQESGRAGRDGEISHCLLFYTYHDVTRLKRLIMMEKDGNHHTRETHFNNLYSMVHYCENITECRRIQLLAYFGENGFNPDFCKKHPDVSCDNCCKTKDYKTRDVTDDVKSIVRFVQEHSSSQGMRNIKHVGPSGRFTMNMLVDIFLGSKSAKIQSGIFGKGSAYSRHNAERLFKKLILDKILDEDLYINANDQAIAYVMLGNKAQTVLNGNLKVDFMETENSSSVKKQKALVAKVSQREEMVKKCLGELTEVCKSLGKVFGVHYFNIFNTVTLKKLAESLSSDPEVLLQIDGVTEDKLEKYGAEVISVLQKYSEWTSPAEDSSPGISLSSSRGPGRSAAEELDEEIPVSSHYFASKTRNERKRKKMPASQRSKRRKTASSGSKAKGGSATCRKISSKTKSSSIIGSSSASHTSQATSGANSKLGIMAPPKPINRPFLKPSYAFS
Sequence of Ferritin light chain (Equus caballus) (P02791 2-175 limits assumed): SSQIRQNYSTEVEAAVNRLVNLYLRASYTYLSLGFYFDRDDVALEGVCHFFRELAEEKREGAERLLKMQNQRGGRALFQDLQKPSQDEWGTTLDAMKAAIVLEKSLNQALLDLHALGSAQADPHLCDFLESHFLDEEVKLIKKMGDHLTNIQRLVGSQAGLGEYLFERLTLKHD

`CN(C)Cc1ccccc1`: the molecule was classed as inactive in test [1], in test [2], in test [3], in test [4], in [5] and in [6]. Moreover, the molecule was called inactive in [7].

As to `Cc1ccc(OC[C@H](O)[C@H](C)NC(C)C)c2c1CCC2`, the result in [8] and in [9] was inactive. Further, in [10], the activity change, negative = inhibition is -0.878% (inactive). Also, the max response turned out to be 5.72% in test [10] (setting [21]) and 7.78% in test [10] (setting [22]).

`O=C(O)CC(O)(CC(=O)O)C(=O)O`: the molecule was classed as inactive in test [1], in [2], in [4], in test [5], in [6] and in test [7]. Moreover, the activity change, negative = inhibition in test [10] was -0.75% (inactive). For the same molecule, the max response came to 14.5% in test [10] (setting [21]) and 16% in test [10] (setting [22]).

On to `C=Cc1ccccc1`, for which the molecule was called inactive in test [3], in [4], in test [5], in test [6] and in test [7].

Turning to `C1CNCCN1`, the activity change, negative = inhibition in test [10] was 8.66% (inactive). The values for the max response in test [10] (setting [21]) and in test [10] (setting [22]) were 6.29% and 18.5%, respectively.

Consider `NCCCC(=O)O`, for which the molecule was called inactive in test [8], in test [9], in test [11], in test [12], in [13] and in test [14]. In addition, the outcome in [15], in [16], in test [17], in test [18] and in test [19] was inactive. The activity change, negative = inhibition in test [10] was -0.209% (inactive) and 6.45% (inactive) and 0.252% (inactive). Also, the max response was -9.18% and 2.91% and -17.1% in [10] (setting [21]); -6.14% and 11.3% and -29.6% in [10] (setting [22]).

As to `CCCCCCCCCC(=O)O`, the molecule was called inactive in test [1], in test [2], in test [3], in [4], in test [5] and in [6]. Also, the result in test [7] was inactive.

Take `CN[C@H]1CC[C@@H](c2ccc(Cl)c(Cl)c2)c2ccccc21`: the call in [8], in test [9], in test [12], in test [13], in test [16] and in test [20] was inactive.

For the molecule `CCCCCCCCCCCCCCCC(=O)OC/C=C(C)/C=C/C=C(C)/C=C/C1=C(C)CCCC1(C)C`, the activity change, negative = inhibition in [10] is 3.99% (inactive). The max response was 7.5% in test [10] (setting [21]) and 14% in [10] (setting [22]).

Turning to `COC(C)=O`, the outcome in test [1], in test [2], in test [3], in [4], in test [5] and in test [6] was inactive. In addition, the call in test [7] was inactive.
